The text below walks through data of PubChem BioAssay AID1347142 (National Center for Advancing Translational Sciences (NCATS), 2019).

Inconclusive results are not listed. Unmarked numbers belong to inactive results. Active and inactive are the calls of the source. Calls come from the whole dose curve; as a rule, active = well fitted inhibition curve with a large enough effect; inconclusive = small, poorly fitted or top-dose-only effect; inactive = no such curve, though single readings can be large or run the other way.
Note: nearly all actives have a fitted effect of over 80% in size.
Potency is the fitted concentration of half-maximal effect.
Throughout, for activity change, negative = inhibition: 0% is about no effect.

Chain of N-terminal Xaa-Pro-Lys N-methyltransferase 1 (Homo sapiens) (Q9BV86 whole entry, looked up): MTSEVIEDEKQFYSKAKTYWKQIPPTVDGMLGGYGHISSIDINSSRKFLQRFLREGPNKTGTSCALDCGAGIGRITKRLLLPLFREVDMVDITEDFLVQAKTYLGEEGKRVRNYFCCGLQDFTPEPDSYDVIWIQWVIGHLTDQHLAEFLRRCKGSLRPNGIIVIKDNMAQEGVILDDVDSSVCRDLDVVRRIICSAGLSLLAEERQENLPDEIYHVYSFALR

The experiment concerns the target N-terminal Xaa-Pro-Lys N-methyltransferase 1 (Homo sapiens) (UniProt Q9BV86). Put plainly: qHTS Assay for Inhibitors of N-terminal methyltransferase 1 (NTMT1): ThioGlo3 Assay Confirmatory Screen, Round 1. To be noted: NTMT1 SAHH-coupled ThioGlo3 fluorescence, 30 min; series mostly up to 56.8 µM; activity change, negative = inhibition: at the top concentration. The method, boiled down: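 Human NTMT1 at 125 nM was preincubated 1 min at room temperature with compounds at various concentrations or 1 uM RCC1-6 control. Substrate mix (100 uM SAM, 10 uM SAHH, 15 uM ThioGlo3) was added, and fluorescence (Ex 340/Em 450 nm) was read at start and after 30 min, normalized to background.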
In the case of `CCN(c1cc(C#CCN2CCOCC2)cc(C(=O)NCc2c(C)cc(C)[nH]c2=O)c1C)C1CCC(N(C)CCOC)CC1` (stereo unspecified), the “activity change, negative = inhibition” value is 1.3%. With `Nc1ncnc2c1ncn2[C@H]1O[C@@H](CO)[C@@H](O)[C@H]1N`, the “activity change, negative = inhibition” value was -7.61%. Still for that read-out and setting: under `COc1cc2nc(N3CC[C@H](N(C)C)C3)nc(NC3CC3)c2cc1OC` stands 15.8%. Consider `COc1cc2c(NC3CCN(C(C)C)CC3)nc(N3CCCCC3)nc2cc1OCCOCCN(C)C`, for which the Potency was 27.1 µM (active). The same measure, in the same setting: then `COc1cc2c(NC3CCN(C)CC3)nc(N3CCCN(C)CC3)nc2cc1OCCCCN`, with 21.5 µM (active). Same read-out and setting: under `CCNc1nc(N2CCCN(C)CC2)nc2cc(OC)c(OC)cc12` stands 34.1 µM (active); under `COc1cc2nc(NC3CCN(C)CC3)nc(N3CCCN(C)CC3)c2cc1OC`, 24.1 µM (active). `CSc1nc(N)c2ncn([C@@H]3O[C@H](COP(=O)(O)OP(=O)(O)O)C(O)[C@H]3O)c2n1` (stereo partly specified): the “activity change, negative = inhibition” value was -17.9%. Same read-out and setting: under `Nc1nc(Cl)nc2c1ncn2[C@@H]1O[C@H](COP(=O)(O)OP(=O)(O)OP(=O)(O)O)[C@@H](O)[C@H]1O` stands -20.5%. As for `COc1cc2c(NC3CCN(C4CCCCC4)CC3)nc(N3CCCCCC3)nc2cc1OCCOCCN(C)C`, the Potency was 24.1 µM (active). As for `COc1cc2nc(N3CCN(C(N)=O)CC3)nc(NC3CC3)c2cc1OC`, the Potency is 27.1 µM (active).

For `OC[C@H]1O[C@@H](n2cnc3cncnc32)[C@H](O)[C@@H]1O`, the Potency is 2.41 µM (active). Still for that read-out and setting: then `COc1cc2c(NC3CCN(C)CC3)nc(N3CCCN(C)CC3)nc2cc1OCCCCCN(C)C`, with 24.1 µM (active).

In the case of `Nc1ncnc2c1ncn2[C@@H]1O[C@H](CO)[C@@H](O)[C@H]1O`, the Potency is 1.08 µM (active). As for `COc1cc2nc(N3CCOCC3)nc(NC3CCN(C)CC3)c2cc1OC`, the Potency was 24.1 µM (active). For the compound `COc1cc2nc(N(C)C)nc(NC3CC3)c2cc1OC`, the “activity change, negative = inhibition” value is -25.2%.

For the compound `Nc1ncnc2c1[nH]c(=O)n2C1CC(O)C(CO)O1` (stereo unspecified), the “activity change, negative = inhibition” value was -12.6%.

Take `COc1cc2c(NC3CCN(C(C)C)CC3)nc(N3CCCN(c4ccccc4)CC3)nc2cc1OCCCN1CCCC1`: the Potency is 17.1 µM (active). Regarding `Nc1ncnc2c1ncn2[C@@H]1O[C@@H](CO)[C@H](O)[C@H]1O`, the “activity change, negative = inhibition” value is -16.7%. On to `COc1cc2nc(N3CCCCC3)nc(NC3CCN(Cc4ccccc4)CC3)c2cc1OC`, for which the Potency was 21.5 µM (active).

`Nc1nc(Nc2ccccc2)nc2c1ncn2[C@@H]1O[C@H](CO)C(O)[C@H]1O` (stereo partly specified): the Potency is 24.1 µM (active).
